# From PubChem BioAssay (EPA / NIEHS)
# Activity calls are given as the source filed them. How the source made its calls: active means hit-call score of the fitted dose curve at least 0.9, where 1 is the maximum; inactive means score below 0.9.
# Experiments:
# Conditions in all cases: mRNA level, 48 h; actives raise or lower the signal
# [1] = read-out: adenosine kinase (ADK) gene, ADK (gene 132); experiment: LTEA_HepaRG_ADK: Life Technologies and Expression Analysis (LTEA) Assay for adenosine kinase (ADK) gene using HepaRG (AID 2283471)
# Procedure, shortened: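 Read-out is ADK transcript level measured by qRT-PCR and normalised to three housekeeping genes. Cells are human HepaRG, dosed for 48 h at up to 100 uM in 0.5% DMSO. Gain or loss of signal is fitted against DMSO controls.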
# [2] = read-out: Alpha-fetoprotein (AFP) gene, AFP (gene 174); experiment: LTEA_HepaRG_AFP: Life Technologies and Expression Analysis (LTEA) Assay for Alpha-fetoprotein (AFP) gene using HepaRG (AID 2283472)
# Procedure, shortened: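 Measures AFP mRNA change in HepaRG after 48 h chemical exposure (8 half-log concentrations, highest 100 uM, 0.5% DMSO). Fold change relative to DMSO, fitted in both directions.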
# BCL2L11 (gene 10018) = experiment: LTEA_HepaRG_BCL2L11: Life Technologies and Expression Analysis (LTEA) Assay for Bcl-2 (BCL2L11) gene using HepaRG (AID 2283473)
# Procedure, shortened: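 HepaRG, 48 h exposure, 8-pt half-log series from 100 uM in 0.5% DMSO, duplicates; qRT-PCR (Fluidigm TaqMan) for BCL2L11, housekeeping-normalized; bidirectional curve fit relative to DMSO baseline.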
# [3] = read-out: Apolipoprotein A-V (APOA5) gene, APOA5 (gene 116519); experiment: LTEA_HepaRG_APOA5: Life Technologies and Expression Analysis (LTEA) Assay for Apolipoprotein A-V (APOA5) gene using HepaRG (AID 2283474)
# Procedure, shortened: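 HepaRG, 48 h chemical exposure in serum-free induction medium, 8-pt half-log series (top 100 uM), 0.5% DMSO vehicle, duplicates. Readout: APOA5 mRNA by qRT-PCR, housekeeping-normalized; bidirectional fit vs DMSO baseline.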
# [4] = read-out: Apoptosis regulator Bcl-2 (Homo sapiens) (UniProt P10415); experiment: LTEA_HepaRG_BCL2: Life Technologies and Expression Analysis (LTEA) Assay for Bcl-2 gene using HepaRG (AID 2283475)
# Procedure, shortened: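 Each chemical was tested in duplicate on HepaRG cultures held in serum-free induction medium for 48 h, highest concentration 100 uM with half-log dilutions. Transcript levels came from multiplexed qRT-PCR, normalised to housekeeping genes; activity was scored in either direction relative to DMSO.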
# [5] = read-out: Bcl-2 (BID) gene, BID (gene 637); experiment: LTEA_HepaRG_BID: Life Technologies and Expression Analysis (LTEA) Assay for Bcl-2 (BID) gene using HepaRG (AID 2283476)
# Procedure, shortened: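 Assay used HepaRG hepatic cells treated 48 h in serum-free medium with half-log dilutions from 100 uM. Endpoint: BID mRNA, qRT-PCR, normalized to ACTB/GAPDH/POLR2A.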
# Caspase-3 (Homo sapiens) = Caspase-3 (Homo sapiens) (UniProt P42574); experiment: LTEA_HepaRG_CASP3: Life Technologies and Expression Analysis (LTEA) Assay for cysteine-aspartic acid protease (CASP3) using HepaRG (AID 2283477)
# Procedure, shortened: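 HepaRG, 48 h exposure, 8 conc. (top 100 uM, half-log steps, duplicate), 0.5% DMSO vehicle; qRT-PCR of CASP3 transcript, housekeeping-normalised (ACTB/GAPDH/POLR2A); bidirectional curve fit vs DMSO baseline.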
# [6] = read-out: Cytochrome P450 (CYP24A1), CYP24A1 (gene 1591); experiment: LTEA_HepaRG_CYP24A1: Life Technologies and Expression Analysis (LTEA) Assay for Cytochrome P450 (CYP24A1) using HepaRG (AID 2283478)
# Procedure, shortened: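 qRT-PCR read-out: CYP24A1 transcript levels normalized to three housekeeping genes, bidirectional curve fits against 0.5% DMSO baseline. Human HepaRG cells treated 48 h with chemicals at eight concentrations from 100 uM in half-log steps.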
# [7] = read-out: Cytochrome P450 (CYP1A2), CYP1A2 (gene 1544); experiment: LTEA_HepaRG_CYP1A2: Life Technologies and Expression Analysis (LTEA) Assay for Cytochrome P450 (CYP1A2) using HepaRG (AID 2283479)
# Procedure, shortened: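 HepaRG, 48 h exposure, top 100 uM, half-log 8-pt, 0.5% DMSO vehicle, duplicates. Readout: TaqMan qRT-PCR of CYP1A2 mRNA, housekeeping-normalized (ACTB/GAPDH/POLR2A). Gain/loss fit relative to DMSO baseline.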
# [8] = read-out: cysteine-aspartic acid protease (CASP8), CASP8 (gene 841); experiment: LTEA_HepaRG_CASP8: Life Technologies and Expression Analysis (LTEA) Assay for cysteine-aspartic acid protease (CASP8) using HepaRG (AID 2283480)
# Procedure, shortened: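 Concentration-response in duplicate up to 100 uM (half-log steps, 0.5% DMSO) on differentiated HepaRG cultures for 48 h. Expression change of CASP8 mRNA is determined by TaqMan qRT-PCR with housekeeping-gene normalization.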
# [9] = read-out: Cytochrome P450 (CYP2B6), CYP2B6 (gene 1555); experiment: LTEA_HepaRG_CYP2B6: Life Technologies and Expression Analysis (LTEA) Assay for Cytochrome P450 (CYP2B6) using HepaRG (AID 2283481)
# Procedure, shortened: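 Read-out is CYP2B6 mRNA by TaqMan qRT-PCR, normalized to three housekeeping genes and fitted bidirectionally against 0.5% DMSO baseline. Human HepaRG cells received test chemicals for 48 h, top concentration 100 uM, half-log dilutions.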
# CYP2C8 (gene 1558) = experiment: LTEA_HepaRG_CYP2C8: Life Technologies and Expression Analysis (LTEA) Assay for CYP2C8 using HepaRG (AID 2283483)
# Procedure, shortened: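 This is a transcriptional endpoint in HepaRG cultures: 48 h exposure, highest concentration 100 uM. CYP2C8 mRNA is quantified by TaqMan qRT-PCR.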
# CYP2C9 (gene 1559) = experiment: LTEA_HepaRG_CYP2C9: Life Technologies and Expression Analysis (LTEA) Assay for CYP2C9 using HepaRG (AID 2283484)
# Procedure, shortened: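 Eight-point concentration-response (highest 100 uM, half-log dilutions) in HepaRG cells for 48 h; CYP2C9 expression by qRT-PCR normalized to ACTB, GAPDH, POLR2A. Bidirectional fit, DMSO baseline.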
# CYP2E1 (gene 1571) = experiment: LTEA_HepaRG_CYP2E1: Life Technologies and Expression Analysis (LTEA) Assay for CYP2E1 using HepaRG (AID 2283485)
# Procedure, shortened: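 Assay uses 48 h exposure of HepaRG hepatic cells, eight concentrations to 100 uM. Expression of CYP2E1 is quantified by TaqMan qRT-PCR with ACTB, GAPDH and POLR2A normalization; curves fitted in both directions relative to vehicle.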
# CYP4A11 (gene 1579) = experiment: LTEA_HepaRG_CYP4A11: Life Technologies and Expression Analysis (LTEA) Assay for CYP4A11 using HepaRG (AID 2283486)
# Procedure, shortened: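 CYP4A11 transcript levels were quantified by TaqMan qRT-PCR after HepaRG human liver cells were treated for 48 hours with test chemicals (top 100 uM, half-log dilutions, 0.5% DMSO). Gain or loss of signal was fitted relative to DMSO.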
# [10] = read-out: Cytochrome P450 3A4 (Homo sapiens) (UniProt P08684); experiment: LTEA_HepaRG_CYP3A4: Life Technologies and Expression Analysis (LTEA) Assay for CYP3A4 using HepaRG (AID 2283487)
# Procedure, shortened: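 HepaRG, 48 h exposure, 8-pt CRC from 100 uM (half-log), 0.5% DMSO, duplicates; serum-free induction medium. Readout: CYP3A4 mRNA, qRT-PCR, ACTB/GAPDH/POLR2A normalization. Bidirectional fit vs DMSO.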
# [11] = read-out: DNA damage-inducible transcript 3 (DDIT3), DDIT3 (gene 1649); experiment: LTEA_HepaRG_DDIT3: Life Technologies and Expression Analysis (LTEA) Assay for DNA damage-inducible transcript 3 (DDIT3) using HepaRG (AID 2283488)
# Procedure, shortened: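 Eight-point concentration-response (100 uM highest, half-log dilutions) in HepaRG, 48 h, duplicate wells. Endpoint: qRT-PCR mRNA, normalized (ACTB, GAPDH, POLR2A), bidirectional fitting with DMSO as baseline.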
# [12] = read-out: Pro-epidermal growth factor (Homo sapiens) (UniProt P01133); experiment: LTEA_HepaRG_EGF: Life Technologies and Expression Analysis (LTEA) Assay for Epidermal growth factor (EGF) using HepaRG (AID 2283489)
# Procedure, shortened: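 qRT-PCR readout of EGF transcript after 48 h chemical exposure of HepaRG cells; eight concentrations from 100 uM down in half-log steps, duplicate wells, 0.5% DMSO vehicle. Bidirectional curve fitting against DMSO baseline.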
# [13] = read-out: Early growth response protein 1 (EGR1) transcription factor, EGR1 (gene 1958); experiment: LTEA_HepaRG_EGR1: Life Technologies and Expression Analysis (LTEA) Assay for Early growth response protein 1 (EGR1) transcription factor using HepaRG (AID 2283490)
# Procedure, shortened: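 EGR1 expression change in human HepaRG after 48 h chemical exposure, assessed by housekeeping-normalized qRT-PCR; concentration-response up to 100 uM, fitted in both directions against DMSO controls.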
# Chain of Apoptosis regulator Bcl-2 (Homo sapiens) (P10415 whole entry, looked up): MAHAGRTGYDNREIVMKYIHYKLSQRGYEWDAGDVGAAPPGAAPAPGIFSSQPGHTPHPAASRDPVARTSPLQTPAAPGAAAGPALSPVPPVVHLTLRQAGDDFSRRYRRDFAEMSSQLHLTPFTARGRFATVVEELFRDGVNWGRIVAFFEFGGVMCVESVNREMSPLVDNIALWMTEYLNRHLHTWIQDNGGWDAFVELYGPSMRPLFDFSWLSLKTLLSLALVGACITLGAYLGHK
# Chain of Cytochrome P450 3A4 (Homo sapiens) (P08684 whole entry, looked up): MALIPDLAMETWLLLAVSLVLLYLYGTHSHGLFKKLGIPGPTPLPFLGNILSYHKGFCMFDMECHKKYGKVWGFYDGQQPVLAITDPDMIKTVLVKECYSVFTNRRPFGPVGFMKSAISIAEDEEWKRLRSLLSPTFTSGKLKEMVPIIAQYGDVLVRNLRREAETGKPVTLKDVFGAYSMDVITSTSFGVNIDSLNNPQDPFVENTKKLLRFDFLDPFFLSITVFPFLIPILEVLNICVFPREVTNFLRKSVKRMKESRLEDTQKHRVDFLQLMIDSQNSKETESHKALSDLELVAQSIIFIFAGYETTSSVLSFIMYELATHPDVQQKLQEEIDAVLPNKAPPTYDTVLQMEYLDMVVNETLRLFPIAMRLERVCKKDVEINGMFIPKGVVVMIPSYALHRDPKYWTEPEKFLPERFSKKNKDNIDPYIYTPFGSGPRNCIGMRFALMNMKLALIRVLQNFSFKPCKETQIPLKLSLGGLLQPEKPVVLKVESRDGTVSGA
# Chain of Caspase-3 (Homo sapiens) (P42574 whole entry, looked up): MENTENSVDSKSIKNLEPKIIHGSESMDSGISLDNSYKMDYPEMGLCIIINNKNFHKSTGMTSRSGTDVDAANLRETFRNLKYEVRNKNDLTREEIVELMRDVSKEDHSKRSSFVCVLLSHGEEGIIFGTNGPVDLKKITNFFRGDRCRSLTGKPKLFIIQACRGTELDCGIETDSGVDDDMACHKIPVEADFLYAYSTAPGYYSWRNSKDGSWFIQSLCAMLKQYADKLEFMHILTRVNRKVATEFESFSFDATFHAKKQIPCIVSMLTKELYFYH
compound,measurement,setting,value
CCCCCCCCCCCO,outcome,[1],inactive
same,outcome,[2],inactive
same,outcome,BCL2L11 (gene 10018),inactive
same,outcome,[3],inactive
same,outcome,[4],inactive
same,outcome,[5],inactive
same,outcome,Caspase-3 (Homo sapiens),inactive
same,outcome,[6],inactive
same,outcome,[7],inactive
same,outcome,[8],inactive
same,outcome,[9],inactive
same,outcome,CYP2C8 (gene 1558),inactive
same,outcome,CYP2C9 (gene 1559),inactive
same,outcome,CYP2E1 (gene 1571),inactive
same,outcome,CYP4A11 (gene 1579),inactive
same,outcome,[10],inactive
same,outcome,[11],inactive
same,outcome,[12],inactive
same,outcome,[13],inactive
CC[C@@H]1C[C@H](N(Cc2cc(C(F)(F)F)cc(C(F)(F)F)c2)C(C)=O)c2cc(C(F)(F)F)ccc2N1C(=O)OC(C)C,outcome,[1],inactive
same,outcome,[2],inactive
same,outcome,BCL2L11 (gene 10018),inactive
same,outcome,[3],inactive
same,outcome,[4],inactive
same,outcome,[5],inactive
same,outcome,Caspase-3 (Homo sapiens),inactive
same,outcome,[6],inactive
same,AC50,[7],21.3 µM (active)
same,outcome,[8],inactive
same,AC50,[9],0.735 µM (active)
same,AC50,CYP2C8 (gene 1558),0.814 µM (active)
same,outcome,CYP2C9 (gene 1559),inactive
same,AC50,CYP2E1 (gene 1571),3.17 µM (active)
same,AC50,CYP4A11 (gene 1579),15.6 µM (active)
same,AC50,[10],0.29 µM (active)
same,outcome,[11],inactive
same,outcome,[12],inactive
same,outcome,[13],inactive
Cc1c2ccccc2c(C)c2c1ccc1ccccc12,outcome,[1],inactive
same,AC50,[2],51.5 µM (active)
same,AC50,BCL2L11 (gene 10018),29.6 µM (active)
same,AC50,[3],50 µM (active)
same,AC50,[4],78.3 µM (active)
same,outcome,[5],inactive
same,outcome,Caspase-3 (Homo sapiens),inactive
same,outcome,[6],inactive
same,AC50,[7],85 µM (active)
same,outcome,[8],inactive
same,AC50,[9],50 µM (active)
same,AC50,CYP2C8 (gene 1558),37.7 µM (active)
same,AC50,CYP2C9 (gene 1559),37.2 µM (active)
same,AC50,CYP2E1 (gene 1571),18.8 µM (active)
same,AC50,CYP4A11 (gene 1579),33.2 µM (active)
same,AC50,[10],78.8 µM (active)
same,AC50,[11],33.9 µM (active)
same,AC50,[12],19.9 µM (active)
same,outcome,[13],inactive
Cc1cc2c(cc1C(F)(F)F)N(C(=O)Nc1ccc(Oc3cccnc3C)nc1)CC2,AC50,[1],82.4 µM (active)
same,AC50,[2],19.9 µM (active)
same,AC50,BCL2L11 (gene 10018),81.3 µM (active)
same,AC50,[3],78 µM (active)
same,outcome,[4],inactive
same,AC50,[5],75 µM (active)
same,outcome,Caspase-3 (Homo sapiens),inactive
same,outcome,[6],inactive
same,AC50,[7],2.31 µM (active)
same,AC50,[8],73.6 µM (active)
same,AC50,[9],12.2 µM (active)
same,outcome,CYP2C8 (gene 1558),inactive
same,AC50,CYP2C9 (gene 1559),46 µM (active)
same,AC50,CYP4A11 (gene 1579),52.6 µM (active)
same,AC50,[10],1.89 µM (active)
same,outcome,[11],inactive
same,outcome,[12],inactive
same,outcome,[13],inactive
O=C(O)c1ccccc1-n1cc(C(=O)O)c(=O)c2cc(Nc3c(F)cc(F)cc3Cl)c(Cl)cc21,outcome,[1],inactive
same,outcome,[2],inactive
same,outcome,BCL2L11 (gene 10018),inactive
same,outcome,[3],inactive
same,outcome,[4],inactive
same,AC50,[5],0.01 µM (active)
same,outcome,Caspase-3 (Homo sapiens),inactive
same,outcome,[6],inactive
same,outcome,[7],inactive
same,outcome,[8],inactive
same,AC50,[9],11.2 µM (active)
same,AC50,CYP2C8 (gene 1558),7.91 µM (active)
same,outcome,CYP2C9 (gene 1559),inactive
same,AC50,CYP2E1 (gene 1571),25.5 µM (active)
same,outcome,CYP4A11 (gene 1579),inactive
same,AC50,[10],3.09 µM (active)
same,outcome,[11],inactive
same,outcome,[12],inactive
same,outcome,[13],inactive
CCCCCCCCN(C)CCCCCCCC,outcome,[1],inactive
same,outcome,[2],inactive
same,outcome,BCL2L11 (gene 10018),inactive
same,outcome,[3],inactive
same,outcome,[4],inactive
same,outcome,[5],inactive
same,outcome,Caspase-3 (Homo sapiens),inactive
same,outcome,[7],inactive
same,outcome,[8],inactive
same,outcome,[9],inactive
same,outcome,CYP2C8 (gene 1558),inactive
same,outcome,CYP2C9 (gene 1559),inactive
same,outcome,CYP2E1 (gene 1571),inactive
same,outcome,CYP4A11 (gene 1579),inactive
same,outcome,[10],inactive
same,outcome,[11],inactive
same,outcome,[12],inactive
same,outcome,[13],inactive
